Source: PubChem BioAssay (Tox21)
“And” between values parts separate entries of the source, which are not always exact repeats. Equal entries are not always repeated. Inconclusive results are not listed. Where a call stands in place of a potency, no number is given. A structure can be active in one record and inactive in another. The source made the active and inactive calls. Calls follow the shape of the dose curve; as a rule, active = well fitted curve in the direction sought with a large enough effect in the repeat runs; inconclusive = weak or mixed curves; inactive = no such curve, though single readings can be large; an effect the other way counts as inactive or inconclusive.

Legend:
[1] = A CellTox Green Cytotoxicity Assay to monitor cytotoxicity in HEK293 cells - 32 hour (AID 1224881); also: nearly all actives have a fitted effect of over 40% in size; also: potency is read from the fitted curve at half-maximal effect
Summary of the method: (§1)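 Real-time, in one plate: 600 HEK293 cells/well with dead-cell DNA dye, pinned compound after 5 h, 37 C incubation over 40 h; viable cells give no appreciable fluorescence.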

[2] = A CellTox Green Cytotoxicity Assay to monitor cytotoxicity in HepG2 cells - 0 hour (AID 1224882); also: nearly all actives have a fitted effect of over 35% in size; also: potency is read from the fitted curve at half-maximal effect
Summary of the method: (§2)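 Cytotoxicity was tracked as dead-cell DNA fluorescence in HepG2 cells treated with test compounds at 37 C; each time-point value comes from one kinetic series spanning 0, 8, 16, 24, 32 and 40 h.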

[3] = A CellTox Green Cytotoxicity Assay to monitor cytotoxicity in HEK293 cells - 8 hour (AID 1224884); also: nearly all actives have a fitted effect of over 35% in size; also: potency is read from the fitted curve at half-maximal effect
Summary of the method: as §1

[4] = qHTS RealTime-Glo MT Cell Viability Assay in HepG2 cells - 16 hour (AID 1224885); also: nearly all actives have a fitted effect of over 50% in size; also: potency is read from the fitted curve at half-maximal effect
Summary of the method: (§3)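 Cell number in HepG2 cultures estimated from NanoLuc luminescence generated by metabolic reduction of a prosubstrate by living cells. The homogeneous, nonlytic format allowed repeated reads at 0, 8, 16, 24, 32 and 40 h of compound exposure.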

[5] = A CellTox Green Cytotoxicity Assay to monitor cytotoxicity in HEK293 cells - 16 hour (AID 1224888); also: nearly all actives have a fitted effect of over 35% in size; also: potency is read from the fitted curve at half-maximal effect
Summary of the method: as §1

[6] = qHTS RealTime-Glo MT Cell Viability Assay in HepG2 cells - 0 hour (AID 1224889); also: nearly all actives have a fitted effect of over 50% in size
Summary of the method: as §3

[7] = A CellTox Green Cytotoxicity Assay to monitor cytotoxicity in HepG2 cells - 8 hour (AID 1224890); also: nearly all actives have a fitted effect of over 45% in size; also: potency is read from the fitted curve at half-maximal effect
Summary of the method: as §2

[8] = A CellTox Green Cytotoxicity Assay to monitor cytotoxicity in HepG2 cells - 32 hour (AID 1224883); also: nearly all actives have a fitted effect of over 50% in size; also: potency is read from the fitted curve at half-maximal effect
Summary of the method: as §2

[9] = qHTS RealTime-Glo MT Cell Viability Assay in HEK293 cells - 24 hour (AID 1224886); also: nearly all actives have a fitted effect of over 50% in size; also: potency is read from the fitted curve at half-maximal effect
Summary of the method: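 Homogeneous bioluminescent viability format in HEK293 cells (600 cells/well). Following 5 h at 37 C/5% CO2, 23 nL compound was pintooled; the signal was measured repeatedly during 40 h incubation.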

[10] = qHTS RealTime-Glo MT Cell Viability Assay in HEK293 cells - 8 hour (AID 1224887); also: nearly all actives have a fitted effect of over 50% in size; also: potency is read from the fitted curve at half-maximal effect
Summary of the method: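 Kinetic, non-lysing viability readout. Seed HEK293 (600/well) with reagent, incubate 5 h at 37 C/5% CO2, pin 23 nL compound in DMSO, incubate at 37 C, read luminescence at 0, 8, 16, 24, 32, 40 h.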

Structure (SMILES) | Potency [1] | Potency [2] | Potency [3] | Potency [4] | Potency [5] | Potency [6] | Potency [7] | Potency [8] | Potency [9] | Potency [10]
CC(C)(C)C1CCC(CC2=C(O)c3ccccc3C(=O)C2=O)CC1 (stereo not given) | 21.3 µM (active) | inactive | inactive | inactive | inactive | inactive | inactive | – | – | –
Cc1cc(O)c(C(C)(C)C)cc1C(C)(C)C | 24.5 µM (active) | – | 19.5 µM (active) | 43.6 µM (active) | 34.7 µM (active) | inactive | 24.5 µM (active) | 24.5 µM (active) | 19.5 µM (active) | 13.8 µM (active)
CCCCCCCCCCCCCC[P+](CCCC)(CCCC)CCCC (tested in a mixture with another compound) | 15.6 µM (active) | – | 19.6 µM (active) | 19.6 µM (active) | 17.5 µM (active) | inactive | 22 µM (active) | 15.6 µM (active) | 1.96 µM (active) | 15.6 µM (active)
Cc1cc(O)c(C(C)(C)C)cc1Sc1cc(C(C)(C)C)c(O)cc1C | 54.8 µM (active) | – | inactive | 48.9 µM (active) | inactive | inactive | inactive | 61.5 µM (active) | 21.8 µM (active) | 24.5 µM (active)
Cc1cccc(N(C)C(=S)Oc2ccc3c(c2)C2CCC3C2)c1 (stereo not given) | inactive | – | inactive | inactive | inactive | inactive | inactive | inactive | inactive | –
O=C(c1ccc(F)cc1)C1CCN(CCn2c(=O)[nH]c3ccccc3c2=O)CC1 | inactive | – | inactive | inactive | inactive | inactive | – | inactive | 9.52 µM (active) | 9.52 µM (active)
CSc1ccc(C(=O)c2[nH]c(=O)[nH]c2C)cc1 | inactive | – | inactive | inactive | inactive | inactive | inactive | inactive | inactive | inactive
CCCCCCCCCCC=O | inactive | – | inactive | inactive | inactive | – | inactive | inactive | inactive | inactive
CC(C)c1ccc2c(c1)CC[C@H]1[C@](C)(CN)CCC[C@]21C | 19.5 µM (active) | – | 38.9 µM (active) | 17.4 µM (active) | 24.5 µM (active) | – | 43.6 µM (active) | 12.3 µM (active) | 12.3 µM (active) | 21.9 µM (active)
CCCC(C)c1ccccc1O (stereo not given) | 49 µM (active) | inactive | inactive | inactive | – | inactive | – | – | inactive | inactive
CC(C)(C)CC(C)(C)c1ccc(O)c(Cc2ccc(Cl)cc2Cl)c1 | 23.9 µM (active) | inactive | inactive | – | – | inactive | – | – | 23.9 µM (active) | 23.9 µM (active)
C=C(C)C(=O)OCC(O)COc1ccc(C(C)(C)c2ccc(OCC(O)COC(=O)C(=C)C)cc2)cc1 (stereo not given) | inactive | inactive | inactive | 19.5 µM (active) | inactive | inactive | inactive | – | 11 µM (active) | –
OC1(c2ccc(Cl)c(C(F)(F)F)c2)CCN(CCCC(c2ccc(F)cc2)c2ccc(F)cc2)CC1 | 23.9 µM (active) | – | 21.3 µM (active) | 10.7 µM (active) | 23.9 µM (active) | inactive | – | 8.49 µM (active) | 9.52 µM (active) | 19 µM (active)
CCCCCCCC/C=C/CCCCCCCC1=NCCN1CCO | 24.5 µM (active) | – | 49 µM (active) | 24.5 µM (active) | 34.7 µM (active) | – | 49 µM (active) | 13.8 µM (active) | 19.5 µM (active) | 43.6 µM (active)
CCCN(CCC)C(=O)C(CCC(=O)OCCCN1CCN(CCOC(=O)Cc2c(C)n(C(=O)c3ccc(Cl)cc3)c3ccc(OC)cc23)CC1)NC(=O)c1ccccc1 (stereo not given) | inactive | inactive | – | – | inactive | – | – | 23.9 µM (active) | – | 23.9 µM (active)
C[C@H]1[C@H]2CC[C@H]3[C@@H]4CC=C5C[C@@H](N(C)C)CC[C@]5(C)[C@H]4CC[C@]23CN1C | inactive | – | inactive | inactive | inactive | inactive | – | inactive | inactive | inactive
C[n+]1ccn(Cc2ccccc2)c1 | inactive | – | inactive | inactive | inactive | inactive | inactive | inactive | inactive | inactive
COc1cc(-c2nc(NC(=O)c3cc4cc(C)cc(C)c4n3CC(=O)O)sc2CCC2CCCCC2)c(OC)cc1Cl | inactive | 44.9 µM (active) | – | 35.7 µM (active) | inactive | – | 40 µM (active) | – | 40 µM (active) | inactive
NC(=O)N1C(=O)C(C(=O)c2cc(Cl)cs2)c2cc(F)c(Cl)cc21 (stereo not given) | inactive | inactive | – | inactive | inactive | – | inactive | – | inactive | inactive

Structure (SMILES) | Potency [1] | Potency [2] | Potency [3] | Potency [4] | Potency [5] | Potency [6] | Potency [7] | Potency [8] | Potency [9] | Potency [10]
O=c1[nH]sc2cc(Cl)ccc12 | inactive | inactive | inactive | – | inactive | inactive | – | – | – | inactive
Cc1cc2c(cc1C(F)(F)F)N(C(=O)Nc1ccc(Oc3cccnc3C)nc1)CC2 | inactive | inactive | – | inactive | inactive | inactive | – | – | – | inactive
N#CSc1ccc(N)c([N+](=O)[O-])c1 | inactive | inactive | inactive | inactive | inactive | inactive | inactive | – | 49.3 µM (active) | –
CN(C)C(=O)C1(N2CCCCC2)CCN(CC[C@@]2(c3ccc(Cl)c(Cl)c3)CN(C(=O)c3ccccc3)CCO2)CC1 | 32.4 µM (active) | – | – | 36.3 µM (active) | 45.8 µM (active) | inactive | 45.8 µM (active) | 18.2 µM (active) | 11.5 µM (active) | 16.2 µM (active)
CCCCCCCCOC(=O)c1ccc(O)cc1 | 43.5 µM (active) and 43.6 µM (active) | – | – | inactive | 48.8 µM (active) and 49 µM (active) | inactive | inactive | inactive and 43.6 µM (active) | 24.5 µM (active) | 43.5 µM (active)
C[C@@H](NCCCc1cccc(C(F)(F)F)c1)c1cccc2ccccc12 | 23.9 µM (active) | – | – | 21.3 µM (active) | 23.9 µM (active) | – | 21.3 µM (active) | 15.1 µM (active) | 23.9 µM (active) | 23.9 µM (active)
Clc1ccc2cc3ccccc3cc2c1 | inactive | – | inactive | inactive | inactive | – | – | – | – | –
CCCCCCCCCCCC(=O)NCCCN(C)C | 54.9 µM (active) | – | 54.9 µM (active) | 49 µM (active) | 54.9 µM (active) | – | 54.9 µM (active) | 24.5 µM (active) | 43.6 µM (active) | –
COc1ccc(-c2ccc3cc(C(=O)O)ccc3c2)cc1C12CC3CC(CC(C3)C1)C2 | inactive | – | inactive | – | inactive | inactive | – | 21.3 µM (active) | 4.77 µM (active) | –
COc1cccc(N)c1 | – | inactive | inactive | inactive | inactive | inactive | inactive | inactive | inactive | inactive
CCN(C(=O)N(CC)c1ccccc1)c1ccccc1 | inactive | – | – | inactive | inactive | inactive | inactive | inactive | – | –
N/C(=N\N=C\c1ccc(Cl)cc1)N/N=C/c1ccc(Cl)cc1 | 23.9 µM (active) | – | 23.9 µM (active) | – | 23.9 µM (active) | – | 21.3 µM (active) | 23.9 µM (active) | – | –
CCCN(CCC)c1c([N+](=O)[O-])cc(C(F)(F)F)c(N)c1[N+](=O)[O-] | 54.8 µM (active) | – | – | 48.9 µM (active) | – | inactive | – | 54.8 µM (active) | 19.4 µM (active) | 9.75 µM (active)
CCCCCCCCOc1ccccc1C(=O)Nc1ccc(C(=O)OCC[N+](C)(CC)CC)cc1 | 23.9 µM (active) | – | 23.9 µM (active) | – | 23.9 µM (active) | inactive | 26.8 µM (active) | 23.9 µM (active) | – | –
CC(C)=CCOc1ccc(/C=C/C(=O)c2ccc(OCC=C(C)C)cc2OCC(=O)O)cc1 | inactive | – | – | inactive | inactive | inactive | inactive | inactive | inactive | inactive
ON=C1CCCC1 | inactive | – | inactive | inactive | inactive | – | inactive | inactive | 22.6 µM (active) | –
COc1cccc2c1C(=O)c1c(O)c3c(c(O)c1C2=O)C[C@@](O)(C(=O)CO)C[C@@H]3O[C@H]1C[C@H](N)[C@H](O[C@@H]2CCCCO2)[C@H](C)O1 | inactive | – | inactive | – | inactive | inactive | 23.9 µM (active) | 1.69 µM (active) | 0.338 µM (active) | inactive
Cc1oc(-c2ccccc2)nc1CCC(=O)c1ccc(CC2SC(=O)NC2=O)cc1 (stereo not given) | inactive | – | – | inactive | inactive | inactive | – | inactive | inactive | inactive
